The structures appear in SMILES notation. Inconclusive results are not listed. Activity calls are given as the source filed them. How the source made its calls, unless noted: active means hit-call score of the fitted dose curve at least 0.9, where 1 is the maximum; inconclusive means response in the unintended direction; inactive means score below 0.9.

Assay [1] can be described thus: TOX21_p53_BLA_p2_viability: Viability Assessment in the Tox21 HCT-116 p53 Agonism Beta-lactamase Assay, Phase 2 (AID 2283591).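 Further: compound exposure lasted 16 h at 37 °C; actives lower the ATP signal meaning cytotoxicity.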 The method, boiled down:
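HCT116 p53-bla cells, 4000/well, dosed after 5 h plating (217-fold dilution of DMSO stocks) and incubated 16 h at 37C. Viability taken as cellular ATP by CellTiter-Glo luminescence after 30 min RT; signal loss marks cytotoxicity.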

Assay [2] addresses Cellular tumor antigen p53 (Homo sapiens) (UniProt P04637). Kind of assay: TOX21_p53_BLA_p2_ratio: Tox21 HCT-116 p53 Agonism Beta-lactamase Assay, Ratio, Phase 2 (AID 2283592). The method, boiled down:
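Read-out is the blue/green (460/530 nm, 405 nm excitation) ratio after 2 h CCF4-AM loading, fitted as gain versus DMSO. Compounds, pinned at 217-fold dilution from DMSO stocks, stayed 16 h on HCT-116 beta-lactamase reporter cells seeded 5 h earlier.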

Assay [3] is described as follows: TOX21_p53_BLA_p3_viability: Viability Assessment in the Tox21 HCT-116 p53 Agonism Beta-lactamase Assay, Phase 3 (AID 2283593).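 Further: cells exposed to compound for 16 h before reading.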 The essentials:
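HCT116 cells, 4000/well, dosed 5 h after plating by pin transfer (217-fold dilution from DMSO stock) and incubated 16 h at 37C, 5% CO2. Viability read as ATP luminescence with CellTiter-Glo after 30 min at room temperature.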

Assay [4] concerns the target Cellular tumor antigen p53 (Homo sapiens) (UniProt P04637). As to the kind of experiment: TOX21_p53_BLA_p3_ratio: Tox21 HCT-116 p53 Agonism Beta-lactamase Assay, Ratio, Phase 3 (AID 2283596). The method, boiled down:
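Cells were seeded at 4000/well, rested 5 h at 37C, then dosed with DMSO compound solutions (217-fold dilution) for 16 h. CCF4-AM substrate was loaded for 2 h at room temperature, and the 460/530 nm emission ratio was fitted for gain of signal versus DMSO.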

Assay [5] is described as follows: TOX21_p53_BLA_p4_viability: Viability Assessment in the Tox21 HCT-116 p53 Agonism Beta-lactamase Assay, Phase 4 (AID 2283597).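 Further: hits lower the luminescence signal meaning cytotoxicity.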 The method, boiled down:
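Cytotoxicity as reduced cellular ATP (CellTiter-Glo luminescence, 30 min room temperature), measured in the same wells following the CCF4 FRET p53 reading. Human HCT-116 cells received compounds in DMSO (217-fold dilution) for 16 h.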

Assay [6] addresses Cellular tumor antigen p53 (Homo sapiens) (UniProt P04637). Kind of assay: TOX21_p53_BLA_p5_ratio: Tox21 HCT-116 p53 Agonism Beta-lactamase Assay, Ratio, Phase 5 (AID 2283599). The essentials:
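HCT-116 p53-bla cells (4000/well) plated 5 h, dosed with compound (217-fold DMSO dilution) for 16 h at 37 C; CCF4-AM substrate 2 h at room temperature. Activity is the 460/530 nm emission ratio (405 nm excitation), fitted in gain-of-signal direction versus DMSO.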

The target is the same in assay [7]. As to the kind of experiment: TOX21_p53_BLA_p4_ratio: Tox21 HCT-116 p53 Agonism Beta-lactamase Assay, Ratio, Phase 4 (AID 2283601). The method, boiled down: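 HCT-116 p53 beta-lactamase reporter cells (4000/well) preincubated 5 h, then compound (217-fold dilution of DMSO stock) for 16 h at 37C. CCF4-AM substrate added 2 h at room temperature; 460/530 nm emission ratio fitted upward versus DMSO.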

Assay [8] can be described thus: TOX21_p53_BLA_p5_viability: Viability Assessment in the Tox21 HCT-116 p53 Agonism Beta-lactamase Assay, Phase 5 (AID 2283600). The method, boiled down:
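Viability came from CellTiter-Glo ATP luminescence, read after 30 min at room temperature. Before this, HCT-116 p53-bla cells (4000/well) had 16 hours of compound exposure at 37C, with DMSO stocks diluted 217-fold on transfer.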

Assay [9] is described as follows: CCTE_Harrill_HTTr_Viability_MCF7: CCTE's 6-hour Cell Viability Assessment for the High-Throughput Transcriptomics (HTTr) Platform, in MCF-7 cells cultured in DMEM + 10% fetal bovine serum, Harrill Lab (AID 2284010; active means hit-call score of the fitted dose curve at least 0.9, where 1 is the maximum; inactive means score below 0.9). The method, boiled down:
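Eight-point concentration series, six-hour exposure. Propidium iodide exclusion imaged to assess membrane integrity as a cytotoxicity readout; bidirectional fitting was done with DMSO as negative control and activity baseline.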

Assay [10] can be described thus: CCTE_Harrill_HTTr_Apoptosis_MCF7: CCTE's 6-hour Apoptosis Assessment for the High-Throughput Transcriptomics (HTTr) Platform, in MCF-7 cells cultured in DMEM + 10% fetal bovine serum, Harrill Lab (AID 2284011; active means hit-call score of the fitted dose curve at least 0.9, where 1 is the maximum; inactive means score below 0.9). The essentials:
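High-content imaging of CellEvent Caspase 3/7 Green signal follows a six-hour exposure, with eight concentrations per chemical. MCF-7 cells grown in DMEM plus 10% fetal bovine serum; activity fitted in both directions against DMSO.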

A short description of assay [11]: CCTE_Harrill_HTTr_CellCount_MCF7: CCTE's Cell Proliferation Assessment for the High-Throughput Transcriptomics (HTTr) Platform, Harrill Lab (AID 2284012).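 Further: intended direction is loss of nuclei count meaning fewer cells.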 The method, boiled down: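 For this full-screen endpoint, MCF-7 cultures received eight compound dilutions for six hours. Well nuclei counts from Hoechst imaging were analyzed relative to DMSO.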
The next assay addresses THRB (gene 7068) (UniProt P10828). Kind of assay: TOX21_TRB_BLA_Antagonist_Followup_ratio: Tox21 Thyroid Hormone Receptor beta Antagonism Beta-lactamase (BLA) Follow-Up Assay, Ratio (AID 2283958). The method, boiled down:
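Using charcoal-stripped 2% FBS medium, human TRβ-LBD/GAL4 reporter HEK293T cells received test compounds for 18 h. The endpoint is the cleaved-to-uncleaved substrate ratio (460/530 nm).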

Assay [12] can be described thus: TOX21_TRB_BLA_Antagonist_Followup_viability: Viability Assessment in the Tox21 Thyroid Hormone Receptor beta Antagonism Beta-lactamase (BLA) Follow-Up Assay (AID 2283961). The method, boiled down:
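ATP-based CellTiter-Glo luminescence (30 min, room temperature) run in the same wells as the TRβ-bla readout. Cells: GeneBLAzer HEK293T expressing GAL4-TRβ LBD, exposed 18 h at 37C to compounds at 11 concentrations in triplicate, stripped-serum medium.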

In assay [13] the target is Retinoic acid receptor RXR-alpha (Homo sapiens) (UniProt P19793). Kind of assay: TOX21_TR_RXR_BLA_Antagonist_Followup_ratio: Tox21 Thyroid Hormone Receptor beta Retinoid X Receptor alpha (RXRa) Antagonism Beta-lactamase (BLA) Follow-Up Assay, Ratio (AID 2283972). The essentials: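 After 5 h attachment at 37C, HEK293T RXRa-bla cells (2,500/well, 2% charcoal-stripped FBS, no phenol red) received compounds at 11 concentrations in triplicate for 16 h. Beta-lactamase read as 460:530 nm ratio after 2 h RT substrate loading.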

Assay [14] in a line: TOX21_TR_RXR_BLA_Antagonist_Followup_viability: Viability Assessment in the Tox21 Thyroid Hormone Receptor beta Retinoid X Receptor alpha (RXRa) Antagonism Beta-lactamase (BLA) Follow-Up Assay (AID 2283979). The essentials:
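RXRa-bla HEK293T cells (2,500/well, phenol red-free DMEM, 2% charcoal-stripped FBS) were attached 5 h, then exposed to compounds at 11 concentrations in triplicate for 16 h at 37C. Viability measured by CellTiter-Glo ATP luminescence, bidirectional fitting versus DMSO.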

Cellular tumor antigen p53 (Homo sapiens), sequence (P04637 whole entry, looked up): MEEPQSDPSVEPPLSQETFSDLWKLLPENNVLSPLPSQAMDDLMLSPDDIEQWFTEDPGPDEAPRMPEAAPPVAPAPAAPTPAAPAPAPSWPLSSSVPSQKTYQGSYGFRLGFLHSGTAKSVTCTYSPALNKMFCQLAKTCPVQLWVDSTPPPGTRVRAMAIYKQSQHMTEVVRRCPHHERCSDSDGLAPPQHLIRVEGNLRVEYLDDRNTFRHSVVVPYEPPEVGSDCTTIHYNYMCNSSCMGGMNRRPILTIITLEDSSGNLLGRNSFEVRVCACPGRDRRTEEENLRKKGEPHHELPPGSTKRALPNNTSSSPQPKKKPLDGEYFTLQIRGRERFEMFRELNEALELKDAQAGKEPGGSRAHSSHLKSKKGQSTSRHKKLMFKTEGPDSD
THRB (gene 7068), sequence (P10828 whole entry, looked up, the tested form may be a part): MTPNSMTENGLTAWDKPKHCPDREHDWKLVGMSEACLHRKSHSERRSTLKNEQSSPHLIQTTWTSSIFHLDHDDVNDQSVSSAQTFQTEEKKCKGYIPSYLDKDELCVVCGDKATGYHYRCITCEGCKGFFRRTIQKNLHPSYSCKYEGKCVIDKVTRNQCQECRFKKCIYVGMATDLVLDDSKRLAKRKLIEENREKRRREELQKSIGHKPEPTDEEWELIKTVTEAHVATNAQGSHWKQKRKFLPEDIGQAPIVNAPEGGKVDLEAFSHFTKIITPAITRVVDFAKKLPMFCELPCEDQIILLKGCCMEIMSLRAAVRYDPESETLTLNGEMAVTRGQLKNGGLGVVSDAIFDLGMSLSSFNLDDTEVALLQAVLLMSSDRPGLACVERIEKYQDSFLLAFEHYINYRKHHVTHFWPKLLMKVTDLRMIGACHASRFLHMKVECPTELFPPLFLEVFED
Retinoic acid receptor RXR-alpha (Homo sapiens), sequence (P19793 whole entry, looked up): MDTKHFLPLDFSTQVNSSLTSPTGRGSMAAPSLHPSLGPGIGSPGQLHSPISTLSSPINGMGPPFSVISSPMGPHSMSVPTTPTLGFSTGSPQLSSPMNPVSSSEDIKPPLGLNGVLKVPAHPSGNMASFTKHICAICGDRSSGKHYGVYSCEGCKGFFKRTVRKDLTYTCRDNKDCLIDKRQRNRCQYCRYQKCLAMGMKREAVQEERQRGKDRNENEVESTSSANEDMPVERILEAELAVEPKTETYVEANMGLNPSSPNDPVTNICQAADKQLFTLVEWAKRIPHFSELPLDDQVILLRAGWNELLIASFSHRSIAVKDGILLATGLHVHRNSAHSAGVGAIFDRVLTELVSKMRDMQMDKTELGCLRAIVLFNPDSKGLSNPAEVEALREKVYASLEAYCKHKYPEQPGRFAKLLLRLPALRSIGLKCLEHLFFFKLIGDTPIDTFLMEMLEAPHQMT

For the molecule `CN(C)CCCCl`, the molecule was called inactive in [1], in assay [2], in assay [3], in [4], in assay [5] and in assay [6]. In addition, the outcome in assay [7] was inactive.

With `CC1(C)[C@@H](O[C@H]2O[C@H](C(=O)O)[C@@H](O)[C@H](O)[C@H]2O[C@@H]2O[C@H](C(=O)O)[C@@H](O)[C@H](O)[C@H]2O)CC[C@]2(C)[C@H]3C(=O)C=C4[C@@H]5C[C@@](C)(C(=O)O)CC[C@]5(C)CC[C@@]4(C)[C@]3(C)CC[C@@H]12`, the call in [1], in [2], in assay [3], in [4], in assay [5] and in [6] was inactive. For the same molecule, the result in assay [8], in [7], in [9], in [10] and in assay [11] was inactive.

For `C1=CCC(c2ccccc2)CC1` (configuration not stated), the outcome in [1], in assay [2], in assay [3], in assay [4], in [5] and in assay [6] was inactive. Also, the result in assay [8], in assay [7], in [9], in assay [10] and in assay [11] was inactive.

Turning to `CCCCC[C@H](O)/C=C/[C@@H]1[C@H]2C/C(=C/CCCC(=O)O)O[C@H]2C[C@H]1O`, the call in [1], in [2], in assay [3], in [4], in [5] and in [6] was inactive. Besides, the outcome in [7] was inactive.

`CCC[C@@]1(CCc2ccccc2)CC(O)=C([C@H](CC)c2cccc(NS(=O)(=O)c3ccc(C(F)(F)F)cn3)c2)C(=O)O1`: the outcome in assay [1], in assay [2], in [3], in [4], in assay [5] and in assay [6] was inactive. The molecule was called inactive (in assay [8]; in assay [7]; in the assay with THRB (gene 7068); in [12]; in assay [13]; in [14]).

In the case of `OC[C@@H](O)[C@H](O)[C@H](O)[C@@H](O)CO`, the call in assay [1], in assay [2], in assay [3], in [4], in [5] and in assay [6] was inactive. Further, in assay [7], the result was inactive.

For the molecule `COc1cc2c(Nc3ccc(Br)cc3F)ncnc2cc1OCC1CCN(C)CC1`, the molecule was classed as inactive in assay [1], in assay [2], in [3], in assay [4], in assay [5] and in assay [6]. For the same molecule, the outcome in assay [8] was inactive.

For the molecule `CC(=O)Nc1ccc(C)cc1`, the molecule was called inactive in [1], in [2], in assay [3], in assay [4], in [5] and in [6]. For the same molecule, the outcome in assay [7] was inactive.

Turning to `NNc1nncc2ccccc12`, the molecule was classed as inactive in [1], in assay [2], in assay [3], in assay [4], in assay [5] and in [6]. Further, the outcome in assay [8], in [7], in assay [9] and in [10] was inactive.

As usually defined, the AC50 is the midpoint of the concentration-response curve, whichever way the signal moves. Regarding `Cc1nc(Nc2ncc(C(=O)Nc3c(C)cccc3Cl)s2)cc(N2CCN(CCO)CC2)n1`, the result in assay [1] and in [8] was inactive. In addition, the AC50 is 26.8 µM (active) in [2]; 33.4 µM (active) in assay [3]; 36.5 µM (active) in [4]; 35.5 µM (active) in [5]; 32.7 µM (active) in [6]; 22.8 µM (active) in [7].
